# “And” between values parts separate entries of the source, which are not always exact repeats. Equal values may be shown once. Records with an inconclusive call do not appear. More than one record can exist for a structure, and the calls need not agree. A number with no mark means an inactive call. The source made the active and inactive calls. The call rests on the fitted dose curve; in most records, active means well fitted inhibition curve with a large enough effect; inconclusive means small, poorly fitted or top-dose-only effect; inactive means flat fitted curve, though single readings scatter.
# Legend:
# [1] = test system: CRL-7250; assay: Cytotoxic Profiling of Annotated Libraries Using Quantitative High-Throughput Screening (AID 1296008); conditions: Five cell lines viability, CellTiter-Glo ATP luminescence, 48-72 h; max response: hits give low values
# Summary of the method: (§1)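 Compounds were pin-transferred onto cells and incubated 48 or 72 hr at 37 degree Celsius, 95% humidity. CellTiter-Glo was added, plates sat 10 min at room temperature, then ATP-coupled luminescence was imaged as the viability read-out.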
# [2] = test system: HEK293; assay: as above; conditions: Five cell lines viability, CellTiter-Glo ATP luminescence, 48-72 h; max response: hits give low values
# Summary of the method: as §1
# [3] = test system: HaCat; assay: as above; conditions: Five cell lines viability, CellTiter-Glo ATP luminescence, 48-72 h; max response: hits give low values
# Summary of the method: as §1
# [4] = test system: KB-3-1; assay: as above; conditions: Five cell lines viability, CellTiter-Glo ATP luminescence, 48-72 h; max response: hits give low values
# Summary of the method: as §1
# [5] = test system: NIH3T3; assay: as above; conditions: Five cell lines viability, CellTiter-Glo ATP luminescence, 48-72 h; max response: hits give low values
# Summary of the method: as §1
# [6] = test system: MCC-13; assay: qHTS assay to identify novel small-molecules to repurpose for Merkel cell carcinoma treatment (AID 1296009); conditions: MCC and control cell lines, CellTiter-Glo viability, 72 h; series mostly up to 46 µM
# Summary of the method: (§2)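 Luminescence from CellTiter-Glo, read 10 min after addition at room temperature, reported viability following a 72 hr, 37 degree celsius treatment with NPC or MIPE compounds in titration; values normalized to plate controls.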
# [7] = test system: MCC-26; assay: as above; conditions: MCC and control cell lines, CellTiter-Glo viability, 72 h; series mostly up to 46 µM
# Summary of the method: as §2
# [8] = test system: HACAT; assay: as above; conditions: MCC and control cell lines, CellTiter-Glo viability, 72 h; series mostly up to 44.8 µM
# Summary of the method: as §2
# [9] = test system: MKL-1; assay: as above; conditions: MCC and control cell lines, CellTiter-Glo viability, 72 h; series mostly up to 46 µM
# Summary of the method: as §2
# [10] = test system: MKL-2; assay: as above; conditions: MCC and control cell lines, CellTiter-Glo viability, 72 h; series mostly up to 46 µM
# Summary of the method: as §2
# [11] = test system: NIH3T3; assay: as above; conditions: MCC and control cell lines, CellTiter-Glo viability, 72 h; at 44.8 µM (top of the series) unless noted
# Summary of the method: as §2
# Further: nearly all actives have a fitted effect of over 60% in size.
# On the % scale 0 is the no-effect control and ±100 the full control effect; potency means the concentration at half of the fitted maximal effect.
smiles,measurement,setting,value
Cc1cc(Nc2cc(N3CCN(C)CC3)nc(C=Cc3ccccc3)n2)n[nH]1,Potency,[1],5.4 µM (active)
same,Potency,[2],7.62 µM (active)
same,Potency,[3],2.7 µM (active)
same,Potency,[4],3.03 µM (active)
same,Potency,[5],6.05 µM (active)
same,Potency,[6],9.59 µM (active)
same,Potency,[7],9.59 µM (active)
COc1ccc(CC2SC(=O)NC2=O)cc1C(=O)NCc1ccc(C(F)(F)F)cc1 (stereo not drawn),Potency,[1],11.8 µM (active)
same,max response,[2],-1.55%
same,outcome,[3],inactive
same,max response,[4],-9.05%
same,max response,[5],2.55%
same,Potency,[8],inactive
same,Potency,[6],inactive
same,Potency,[9],inactive
same,Potency,[10],inactive
Cc1nc(N)ncc1-c1nc(N2CCOCC2)c2sc(C(C)(C)O)cc2n1,Potency,[1],2.59 µM (active)
same,Potency,[2],1.18 µM (active) and 1.3 µM (active)
same,Potency,[3],41.8 nM (active) and 130 nM (active)
same,Potency,[4],3.66 µM (active)
same,Potency,[5],1.87 µM (active) and 920 nM (active)
same,Potency,[6],inactive
CC(=O)OCC(=O)[C@@]1(O)[C@H](C)C[C@H]2[C@@H]3C=C(C)C4=Cc5c(cnn5-c5ccccc5)C[C@]4(C)[C@@H]3[C@@H](O)C[C@@]21C,Potency,[1],20.9 µM (active)
same,Potency,[2],13.2 µM (active)
same,max response,[3],-6.31%
same,outcome,[4],inactive
same,Potency,[5],14.8 µM (active)
same,Potency,[6],inactive
same,Potency,[7],inactive
same,Potency,[9],inactive
same,Potency,[10],7.43 µM (active)
CN(C)Cc1c(C(=O)NCCOc2ccc(C(=O)NO)cc2)oc2ccccc12,Potency,[1],4.69 µM (active) and 4.61 µM (active)
same,Potency,[2],1.87 µM (active) and 1.16 µM (active)
same,Potency,[3],4.11 µM (active)
same,Potency,[4],1.48 µM (active) and 1.3 µM (active)
same,Potency,[5],3.72 µM (active) and 3.26 µM (active)
same,Potency,[6],8.33 µM (active)
same,Potency,[7],7.43 µM (active)
same,Potency,[10],0.662 µM (active)
C=CC(=O)Nc1cccc(Oc2nc(Nc3ccc(N4CCN(C)CC4)cc3)ncc2Cl)c1,Potency,[1],4.18 µM (active) and 920 nM (active)
same,Potency,[2],5.26 µM (active) and 9.2 µM (active)
same,Potency,[3],1.18 µM (active) and 2.31 µM (active)
same,Potency,[4],2.96 µM (active) and 5.8 µM (active)
same,Potency,[5],3.72 µM (active) and 6.51 µM (active)
same,Potency,[6],7.43 µM (active)
same,Potency,[7],11.8 µM (active)
same,Potency,[9],3.32 µM (active)
same,Potency,[10],8.33 µM (active)
C=CCn1c(=O)c2cnc(Nc3ccc(N4CCN(C)CC4)cc3)nc2n1-c1cccc(C(C)(C)O)n1,max response,[1],-7.63%
same,Potency,[2],235 nM (active) and 920 nM (active)
same,Potency,[3],332 nM (active) and 1.64 µM (active)
same,Potency,[4],0.264 µM (active)
same,Potency,[5],469 nM (active) and 1.16 µM (active)
same,Potency,[6],6.62 µM (active)
same,Potency,[7],4.69 µM (active)
same,Potency,[9],0.662 µM (active)
COc1cc2c(Oc3ccc(-c4cnc(Nc5ccc(F)cc5)n(C)c4=O)cc3F)ccnc2cc1OCCCN1CCOCC1,Potency,[1],13.2 µM (active)
same,Potency,[2],4.69 µM (active)
same,Potency,[3],23.5 µM (active)
same,Potency,[4],9.35 µM (active)
same,Potency,[5],526 nM (active) and 5.8 µM (active)
Clc1cccc(-n2nnnc2NCc2ccccc2Oc2ccccn2)c1Cl,outcome,[1],inactive
same,max response,[2],-13.7% and -15.5%
same,max response,[3],-3.03% and -4.47%
same,max response,[4],-10.9% and -7.38%
same,outcome,[5],inactive
same,Potency,[6],inactive
same,Potency,[7],inactive
same,Potency,[9],inactive
same,Potency,[10],inactive
same,outcome,[11],inactive
CC(NCc1ccc2c(c1)nc(NC(=O)c1ccc(-c3cn[nH]c3)s1)n2CC(C)(C)O)C(C)(C)C (stereo not drawn),Potency,[1],0.296 µM (active)
same,Potency,[2],0.132 µM (active)
same,Potency,[3],0.743 µM (active)
same,Potency,[4],0.209 µM (active)
same,Potency,[5],0.59 µM (active)
same,Potency,[6],2.35 µM (active)
same,Potency,[7],1.48 µM (active)
same,Potency,[9],0.332 µM (active)
CC(C)Nc1cc(C(F)(F)F)cc2nc(NC(=O)c3cccnc3)nn12,max response,[1],-10.3% and 1%
same,max response,[2],-16.8%
same,max response,[3],-1.8%
same,outcome,[4],inactive
same,max response,[5],3.06% and -1.67%
same,Potency,[6],inactive
same,Potency,[7],inactive
same,Potency,[9],inactive
same,Potency,[10],inactive
C=CC(=O)Nc1cccc(Oc2nc(Nc3ccc(N4CCN(C)CC4)cc3OC)ncc2Cl)c1,max response,[1],-21.1%
same,max response,[2],-27.8%
same,Potency,[3],2.09 µM (active) and 4.11 µM (active)
same,max response,[4],-0.948%
same,Potency,[5],18.4 µM (active)
same,max response,[5],-7.7%
same,Potency,[6],2.96 µM (active)
same,Potency,[7],11.8 µM (active)
same,Potency,[9],2.64 µM (active)
same,Potency,[10],inactive

# Reference: PubChem BioAssay (NCATS)
